Where “and” joins values, the source holds several entries; their conditions need not be identical. Equal entries are not always repeated. Hit rate of the full screen: of about 5,500 compounds, about 2,000 (36%) were called active. Roughly 18% stayed inconclusive and do not appear here. No stated cut-off is given here; in the data, active means normalized growth mostly below about 0.91 (no sharp cut-off); inconclusive means no clear call, values can overlap the other calls; inactive means mostly above about 0.92. The list shows a part of the results.
Assay: chemical genetic growth profiling, strain panel (AID 1159580);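 further: tested at 20 µM; growth read once vehicle control cultures reached saturation at 30 °C; 1 = growth at the plate median or of vehicle wells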
Details: S. cerevisiae deletion strains, growth OD

Measured: normalized growth

COC(=O)C1=C(C)NC(C)=C(C(=O)OC)C1c1ccccc1[N+](=O)[O-]
inactive: locus YAL040C, strain CLN3, stronger effect = lower value 0.993 | locus YBR021W, strain FUR4, stronger effect = lower value 0.996 | locus YBR171W, strain sec66, stronger effect = lower value 0.975 | locus YBR229C, strain ROT2, stronger effect = lower value 0.998 | locus YCL016C, strain dcc1, stronger effect = lower value 0.943 | locus YCL029C, strain bik1, stronger effect = lower value 0.97 | locus YCL061C, strain MRC1, stronger effect = lower value 0.933 | locus YCL069W, strain vba3, stronger effect = lower value 0.947 | locus YCR088W, strain abp1, stronger effect = lower value 0.955 | locus YDL005C, strain med2, stronger effect = lower value 0.974 | locus YDL040C, strain nat1, stronger effect = lower value 0.98 | locus YDL074C, strain BRE1, stronger effect = lower value 0.905 | locus YDL101C, strain DUN1, stronger effect = lower value 1.01 | locus YDL185W, strain tfp1, stronger effect = lower value 0.938 | locus YDR001C, strain nth1, stronger effect = lower value 0.975 | locus YDR101C, strain arx1, stronger effect = lower value 0.963 | locus YDR137W, strain rgp1, stronger effect = lower value 0.953 | locus YDR159W, strain sac3, stronger effect = lower value 0.918 | locus YDR195W, strain ref2 0.999 | locus YDR334W, strain swr1, stronger effect = lower value 0.904 | locus YDR335W, strain msn5, stronger effect = lower value 0.969 | locus YDR363W, strain ESC2, stronger effect = lower value 0.992 | locus YDR388W, stronger effect = lower value 0.933 | locus YEL037C, strain rad23, stronger effect = lower value 0.934 | locus YEL061C, strain CIN8 (second series), stronger effect = lower value 0.966 | locus YER002W, strain NOP16, stronger effect = lower value 1 | locus YER016W, strain bim1, stronger effect = lower value 0.944 | locus YER110C, stronger effect = lower value 1 | locus YER111C, strain swi4, stronger effect = lower value 0.94 | locus YER155C, strain BEM2 (second series), stronger effect = lower value 0.987 | locus YER155C, strain BEM2, stronger effect = lower value 1.01 | locus YGL078C, strain dbp3, stronger effect = lower value 0.978 | locus YGL167C, strain pmr1, stronger effect = lower value 0.916 | locus YGL227W, strain vid30, stronger effect = lower value 0.988 | locus YGL240W, strain doc1, stronger effect = lower value 0.96 | locus YGR078C, strain PAC10, stronger effect = lower value 0.991 | locus YGR252W, strain gcn5, stronger effect = lower value 0.997 | locus YHR079C, strain IRE1 (second series), stronger effect = lower value 0.957 | locus YHR079C, strain IRE1, stronger effect = lower value 0.956 | locus YHR094C, strain hxt1, stronger effect = lower value 0.974 | locus YHR142W, strain chs7, stronger effect = lower value 0.894 | locus YIL125W, strain kgd1, stronger effect = lower value 0.948 | locus YIR030C, strain dcg1, stronger effect = lower value 0.992 | locus YJL092W, strain hpr5, stronger effect = lower value 0.945 | locus YJL095W, strain BCK1 (second series), stronger effect = lower value 0.933 | locus YJL095W, strain BCK1, stronger effect = lower value 1 and 0.958 | locus YJL115W, strain asf1, stronger effect = lower value 0.969 | locus YJL129C, strain trk1, stronger effect = lower value 0.89 | locus YJL134W, strain LCB3, stronger effect = lower value 0.963 | locus YJL154C, strain vps35, stronger effect = lower value 0.962 | locus YJL168C, strain set2, stronger effect = lower value 0.952 | locus YJL187C, strain SWE1 (second series), stronger effect = lower value 0.99 | locus YJR066W, strain TOR1, stronger effect = lower value 0.924
0.891 (active) and 0.969 (inactive): locus YHR030C, strain SLT2, stronger effect = lower value
active: locus YAL021C, strain ccr4, stronger effect = lower value 0.829 | locus YAL026C, strain drs2, stronger effect = lower value 0.812 | locus YAL030W, strain snc1, stronger effect = lower value 0.896 | locus YBL061C, strain skt5, stronger effect = lower value 0.9 | locus YBR009C, strain hhf1, stronger effect = lower value 0.863 | locus YBR023C, strain chs3, stronger effect = lower value 0.91 | locus YBR231C, strain swc5, stronger effect = lower value 0.836 | locus YBR279W, strain paf1, stronger effect = lower value 0.887 | locus YCL011C, strain gbp2, stronger effect = lower value 0.907 | locus YCL061C, strain MRC1 (second series), stronger effect = lower value 0.829 | locus YDL035C, strain GPR1, stronger effect = lower value 0.725 | locus YDL134C, strain PPH21, stronger effect = lower value 0.783 | locus YDL192W, strain arf1, stronger effect = lower value 0.85 | locus YDR069C, strain doa4, stronger effect = lower value 0.719 | locus YDR162C, strain NBP2, stronger effect = lower value 0.388 | locus YDR297W, strain sur2, stronger effect = lower value 0.854 | locus YDR318W, strain mcm21, stronger effect = lower value 0.827 | locus YDR392W, strain spt3, stronger effect = lower value 0.73 | locus YDR502C, strain sam2, stronger effect = lower value 0.876 | locus YEL003W, strain gim4, stronger effect = lower value 0.895 | locus YEL061C, strain CIN8, stronger effect = lower value 0.918 | locus YER015W, strain faa2, stronger effect = lower value 0.828 | locus YER167W, strain BCK2, stronger effect = lower value 0.894 | locus YFR010W, strain ubp6, stronger effect = lower value 0.864 | locus YGL086W, strain mad1, stronger effect = lower value 0.799 | locus YGL173C, strain kem1, stronger effect = lower value 0.729 | locus YGL248W, strain PDE1, stronger effect = lower value 0.787 | locus YGL253W, strain hxk2, stronger effect = lower value 0.878 | locus YGR135W, strain pre9, stronger effect = lower value 0.799 | locus YHR013C, strain ard1, stronger effect = lower value 0.83 | locus YHR027C, strain rpn1, stronger effect = lower value 0.734 | locus YHR129C, strain ARP1, stronger effect = lower value 0.903 | locus YHR200W, strain rpn10, stronger effect = lower value 0.88 | locus YIL066C, strain RNR3, stronger effect = lower value 0.609 | locus YIL073C, strain SPO22, stronger effect = lower value 0.319 | locus YJL164C, strain tpk1, stronger effect = lower value 0.743 | locus YJL166W, strain qcr8, stronger effect = lower value 0.825 | locus YJL187C, strain SWE1, stronger effect = lower value 0.901 | locus YJR043C, strain POL32, stronger effect = lower value 0.752 | locus YJR075W, strain HOC1, stronger effect = lower value 0.822 and 0.894

— PubChem BioAssay AID1159580 (chemical genetic matrix, 2015)
